Screening data as filed in PubChem.
MBNL1 CUG block – blocks human MBNL1 binding to CUG repeat RNA; Q9NR56; Potency, µM (series often up to 57.5 µM), for inactives: at the highest dose activity change, negative = inhibition, usual class: inhibitors; TR-FRET MBNL1-His/biotin-(CUG)12 binding, 665/545 ratio; AID 2675; actives 0.036% (n = 280,000); active means well fitted inhibition curve with a large enough effect in the signal ratio, with a control signal flat, not every such curve was filed as active; inconclusive means small, poorly fitted or top-dose-only effect, or effect the other way, or a change in a side signal; inactive means no such curve, though single readings can be large or run the other way; the % refers to the signal ratio; further: potency means the concentration at half of the fitted maximal effect; on the % scale 0 is the no-effect control and ±100 the full control effect
Target sequence (Q9NR56 whole entry, looked up): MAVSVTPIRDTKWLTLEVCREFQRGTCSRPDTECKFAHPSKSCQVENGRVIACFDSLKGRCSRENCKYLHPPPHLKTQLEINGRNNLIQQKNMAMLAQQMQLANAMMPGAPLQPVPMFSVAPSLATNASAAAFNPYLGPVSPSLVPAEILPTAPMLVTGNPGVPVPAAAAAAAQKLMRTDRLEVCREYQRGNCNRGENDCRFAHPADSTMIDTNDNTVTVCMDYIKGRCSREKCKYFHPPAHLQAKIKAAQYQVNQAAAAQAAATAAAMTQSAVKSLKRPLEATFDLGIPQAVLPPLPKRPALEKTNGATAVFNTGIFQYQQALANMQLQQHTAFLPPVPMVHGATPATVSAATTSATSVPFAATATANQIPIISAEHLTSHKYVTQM
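TR-FRET readout: Ex 340 nm, 665/545 nm emission ratio, normalized to buffer-only (basal) and MBNL1-(CUG)12 controls. Complex of MBNL1-His with Biotin-(CUG)12, compounds 92 nM–58 uM, incubated 60 min at room temperature.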
ClpP mod – qHTS Assay for Activators of ClpP; ATP-dependent Clp protease proteolytic subunit (Bacillus subtilis (strain 168)), P80244; purified B. subtilis ClpP, FRET peptide cleavage, 20 min; Potency, µM (titrated, usually from 57.5 µM), inactives show top-dose activity change, negative = active; actives 1.9% (n = 340,000); AID 651965, 2013; active means well fitted falling curve with a large enough effect; inconclusive means small, poorly fitted or top-dose-only effect; inactive means no such curve, though single readings can be large or run the other way; further: potency means the concentration at half of the fitted maximal effect; the source files actives as falling curves though it sought activators and does not explain the sign; nearly all actives have a fitted effect of over 65% in size
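Buffer: 100 mM Tris/HCl pH8, 100 mM KCl, 0.05% low protease BSA, 2.5% glycerol, 0.01% Tween-20. ClpP 10 microg/mL final; 20 min RT; delta FRET normalized to ADEP and DMSO controls.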
Rango-impB inh – inhibitors of Rango-importin beta complex formation | Q14974 | actives 0.031% (n = 340,000) | AID 540263 | Potency, µM (top dose mostly 92.2 µM), inactives show top-dose inhibition of complex formation | Rango CFP/YFP FRET sensor + importin beta, 45 min;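 further: potency means the concentration at half of the fitted maximal effect; 0% = DMSO wells and 100% = buffer wells lacking importin beta; nearly all actives have a fitted effect of over 15% in size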
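Inhibition scored from the CFP 486 nm/YFP 530 nm FRET ratio 45 min after adding 0.125 microM importin beta to 50 nM Rango biosensor preincubated 5 min with compound (room temperature, PBS with DTT, Tween-20, BSA). No-importin wells as positive control.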
CBFb RUNX1 block – CBF-beta/RUNX1 interaction disruption; 230,000 tested, under 10 active; AlphaScreen CBFb-His/RUNX1-biotin binding, biochemical; Q01196+Q13951; Potency, µM (titrated, usually from 59.8 µM), for the others: top-dose activity, negative = inhibition, most hits filed as inhibitors; active means well fitted curve in the direction sought with a large enough effect; inconclusive means small, poorly fitted or top-dose-only effect, or effect the other way, or another doubt; inactive means no such curve, though single readings can be large or run the other way; further: % of control where 0% means no effect
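CBF-beta (His) and RUNX1 (biotin), 30 nM each; 20 min preassociation; + compound, 15 min; + beads 50 ng each (Ni, streptavidin), 90 min; RT; AlphaScreen read.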
Rango release inh – inhibitors of RanGTP-induced Rango-importin beta complex dissociation; Biochemical FRET Rango-importin beta, RanGTP-induced dissociation; Potency, µM (highest dose often 46.1 µM), without a hit: at the top dose activity change, negative = inhibition; actives 0.071% (n = 340,000); further: potency means the concentration at half of the fitted maximal effect; % of control where 0% means no effect; nearly all actives have a fitted effect of over 45% in size
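Rango FRET biosensor (snurportin-1 IBB flanked by N-terminal EYFP and C-terminal CFP10) at 0.1 uM, with 0.25 uM importin beta in PBS, 1mM DTT, 0.02% Tween-20, 0.1% BSA. 0.6 uM Ran, 2mM GTP and 0.2 uM RCC1 were then added for 45 min at room temperature. Inhibition read as loss of FRET rise.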
The depositor's hits bear a star; [ ] = dose if it differs, or a comment. The entries come from a sample that favours hits as a whole. Unless noted, the call rests on the fitted dose curve.

How did CCCCN(CC)C(=O)c1cc2c(=O)n3cccc(C)c3nc2n1C do in these assays?
ClpP mod: 5%

What do the screens show for `COc1cccc2sc(Nc3nnc(-c4ccc(F)cc4)o3)nc12`?
MBNL1 CUG block: 5%; ClpP mod: 4%; Rango-impB inh: -3%; CBFb RUNX1 block: inconclusive; Rango release inh: -18%

How did O=C(Nc1ccccc1)Nn1cnnc1 do in these assays?
MBNL1 CUG block: inconclusive; Rango-impB inh: 0%; Rango release inh: 6%

What do the screens show for `Cc1cc(NCCCO)n2nc(-c3cccs3)cc2n1`?
MBNL1 CUG block: -8%; Rango-impB inh: 1%; CBFb RUNX1 block: 2%; Rango release inh: 14%

How did COc1ccc(Cn2c(SCc3ccc(C(=O)NCc4ccc(C)cc4)cc3)nc3cccnc32)cc1 do in these assays?
ClpP mod: 32µM*

What do the screens show for `CCN(CC)CCNC(=O)c1ccc2c(c1)NC(=O)C(CS(=O)(=O)Cc1cccc(Br)c1)N2` (stereo unspecified)?
ClpP mod: 7.9µM*

How did Cc1ccccc1OC(C)C(=O)NCCNC(=O)C(C)Oc1ccccc1C (stereo unspecified) do in these assays?
ClpP mod: -1%

What do the screens show for `COc1cc(OC)c(NC(=O)N2CCOCC2)cc1Cl`?
MBNL1 CUG block: -4%; ClpP mod: 28µM*; Rango-impB inh: 1%; Rango release inh: 13%

How did CC(C)c1ccc(Nc2ncnc3onc(-c4ccc(F)cc4)c23)cc1 do in these assays?
ClpP mod: 22µM*

Results for Cc1c(C(=O)N(C)c2cccc(C(F)(F)F)c2)sc2nc3n(c(=O)c12)CCCCC3 ?
ClpP mod: 1%

How did CCCCn1c(N)c(N(CC(C)C)C(=O)CSCc2c(C)noc2C)c(=O)[nH]c1=O do in these assays?
ClpP mod: 28µM*; Rango-impB inh: 2%; Rango release inh: -9%

What do the screens show for `Cc1cccc(-n2ncc3c(NCCCN4CCCC4=O)ncnc32)c1`?
MBNL1 CUG block: -5%; ClpP mod: 28µM*; Rango-impB inh: -2%; CBFb RUNX1 block: -13%; Rango release inh: -16%

Results for COC(=O)C1C(=O)c2c([nH]c(C(=O)OC3CCCCC3)c2C)CC1C (stereo unspecified) ?
MBNL1 CUG block: 2%; ClpP mod: -2%; Rango-impB inh: 4%; CBFb RUNX1 block: 0%; Rango release inh: -7%

How did O=C(CN1C(=O)c2cccc3cccc(c23)C1=O)N1CCN(Cc2ccc3c(c2)OCO3)CC1 do in these assays?
MBNL1 CUG block: inconclusive; ClpP mod: 25µM*; Rango-impB inh: -1%; CBFb RUNX1 block: -1%; Rango release inh: 14%

What do the screens show for `CN(C)CCNc1nc(-c2ccco2)c2c(c1C#N)CC(C)(C)OC2`?
MBNL1 CUG block: 4%; ClpP mod: inconclusive; Rango-impB inh: inconclusive; CBFb RUNX1 block: 5%; Rango release inh: -10%

What do the screens show for `C=CCN1c2ccccc2[C@]23C[C@@H](C(=O)OC)N(S(=O)(=O)c4ccc(C#N)cc4)C2=NC(C(=O)OC)=C(C(=O)OC)[C@H]13`?
CBFb RUNX1 block: -5%[13.1 µM]

How did COc1cccc2cc(C(=O)N3CCCCC3C)c(=O)oc12 (stereo unspecified) do in these assays?
MBNL1 CUG block: 5%; ClpP mod: 4%; Rango-impB inh: 0%; CBFb RUNX1 block: -6%; Rango release inh: -1%

What do the screens show for `CCNc1nc(N)nc(Oc2ccc(OCC(=O)OC)nn2)n1`?
ClpP mod: -1%

What do the screens show for `CC(C)c1ccc(S(=O)(=O)c2nnn3c2nc(N2CCCCC2)c2sccc23)cc1`?
ClpP mod: 25µM*
